Bioassay records (PubChem)
Shown are actives, neighbours in structure and some others; about 2.1% of the full set was active somewhere.
SIRT5 inh: SIRT5 desuccinylase inhibitors, primary screen, biochemical, fluorescence imaging, single point, set 5; NAD-dependent protein deacylase sirtuin-5, mitochondrial (Homo sapiens), Q9NXA8; Purified SirT5, succinyl-peptide AMC, trypsin-coupled fluorescence; inhibition, % at 15 µM; 1.1% of 330,000 active; AID 652115, 2013; in the data active = inhibition above about 15%; inconclusive = no clear call, values can overlap the other calls
NSD2 HMT inh: NSD2 histone methyltransferase inhibitors, primary screen, biochemical, AlphaScreen, single concentration, set 2; 0.54% of 310,000 active; NSD2 peptide methylation, 120 min; inhibition, % at 12.5 µM; AID 743445, 2014; Histone-lysine N-methyltransferase NSD2 (Homo sapiens), O96028; in the data active = inhibition above about 50%
Target sequence (O96028 whole entry, looked up): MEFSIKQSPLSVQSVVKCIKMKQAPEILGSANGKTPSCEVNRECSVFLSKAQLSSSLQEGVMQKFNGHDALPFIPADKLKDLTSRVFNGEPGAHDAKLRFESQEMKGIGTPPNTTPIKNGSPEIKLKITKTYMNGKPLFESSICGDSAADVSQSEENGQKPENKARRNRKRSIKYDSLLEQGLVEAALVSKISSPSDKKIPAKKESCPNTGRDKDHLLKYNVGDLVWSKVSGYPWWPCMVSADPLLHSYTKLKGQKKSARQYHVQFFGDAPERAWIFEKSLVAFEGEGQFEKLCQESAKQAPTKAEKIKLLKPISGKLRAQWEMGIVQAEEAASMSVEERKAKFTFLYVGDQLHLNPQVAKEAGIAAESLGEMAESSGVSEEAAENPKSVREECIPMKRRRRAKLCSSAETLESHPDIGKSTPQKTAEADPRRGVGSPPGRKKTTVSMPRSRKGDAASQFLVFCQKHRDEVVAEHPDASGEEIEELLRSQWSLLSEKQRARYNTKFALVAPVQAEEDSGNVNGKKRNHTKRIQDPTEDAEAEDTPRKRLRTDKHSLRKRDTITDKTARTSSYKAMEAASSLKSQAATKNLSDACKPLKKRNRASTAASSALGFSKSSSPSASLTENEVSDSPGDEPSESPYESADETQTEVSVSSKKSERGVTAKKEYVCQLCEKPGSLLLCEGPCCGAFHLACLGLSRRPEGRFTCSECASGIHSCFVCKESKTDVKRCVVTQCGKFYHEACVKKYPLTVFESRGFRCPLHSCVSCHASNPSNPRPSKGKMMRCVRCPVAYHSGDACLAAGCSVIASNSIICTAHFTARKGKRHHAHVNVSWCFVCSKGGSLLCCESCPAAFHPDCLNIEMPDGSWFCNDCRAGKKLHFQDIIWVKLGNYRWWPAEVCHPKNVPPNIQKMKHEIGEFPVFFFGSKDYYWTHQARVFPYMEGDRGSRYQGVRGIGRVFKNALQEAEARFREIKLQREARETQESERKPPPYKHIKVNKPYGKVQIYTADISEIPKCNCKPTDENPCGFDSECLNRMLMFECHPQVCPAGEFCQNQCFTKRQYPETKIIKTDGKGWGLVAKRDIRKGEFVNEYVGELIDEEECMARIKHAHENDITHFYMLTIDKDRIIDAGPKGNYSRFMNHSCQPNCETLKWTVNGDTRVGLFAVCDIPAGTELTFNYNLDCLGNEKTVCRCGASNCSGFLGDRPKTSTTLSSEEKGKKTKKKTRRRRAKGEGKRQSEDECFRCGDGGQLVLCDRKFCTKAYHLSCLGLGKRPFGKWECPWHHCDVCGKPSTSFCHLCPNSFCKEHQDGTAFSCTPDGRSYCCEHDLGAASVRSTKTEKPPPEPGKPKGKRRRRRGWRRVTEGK
PfHsp90 set2: growth inhibition of PfHsp90-expressing yeast, primary screen, antimalarial PfHsp90 inhibitor project, S. cerevisiae, BacTiter-Glo luminescence, single point, set 2 | AID 504621, 2011 | 0.32% of 310,000 active | inhibition, % at 9.4 µM | BacTiter-Glo ATP, 48 h; yeast lacking PDR1 and PDR3 efflux regulators;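 active = every replicate shows inhibition above about 80%, whatever the replicate mean, limit read from the data; inconclusive = mean inhibition reaches the set limit but some replicate falls short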
ARNT TACC3 PPI: disruptors of ARNT/TACC3 protein interaction, primary screen, biochemical, AlphaScreen, single concentration | Transforming acidic coiled-coil-containing protein 3 (Homo sapiens), Q9Y6A5 | AlphaScreen His-ARNT PAS-B/GST-TACC3 binding, luminescence; TACC3 fragment carries E629A point mutation | inhibition, % at 9.99 µM | 0.66% of 390,000 active | AID 623870, 2012;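 active = mean inhibition of replicates at least 50% and at least half of replicates each reaching 50%; inconclusive = half or more replicates reach 50% but mean below 50%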
CASP6 VEID inh: human caspase-6 inhibitors, primary screen, biochemical, VEID-R110 fluorescence, single point, set 2; inhibition, % at 12.5 µM; 0.53% of 350,000 active; purified caspase-6, Z-VEID-R110 cleavage fluorescence;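 active = mean inhibition across replicates at least about 35%, with every replicate also reaching that limit, limit read from the data; inconclusive = only one of the two criteria met; inactive = neither criterion met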
A number is an active result; - = inactive; ? = inconclusive; . = no result shown; ! = not active in a repeat.

SMILES	SIRT5 inh	NSD2 HMT inh	PfHsp90 set2	ARNT TACC3 PPI	CASP6 VEID inh
O=C(Nc1ccc(F)cc1)N1C[C@H]2[C@@H](c3ccccc31)[C@H](CO)N2C(=O)c1ccccc1	-	.	.	-	-
C[C@@H]1CN([C@@H](C)CO)C(=O)c2cc(NC(=O)c3ccncc3)ccc2O[C@H]1CN(C)Cc1ccc(C(F)(F)F)cc1	-	.	.	-	-
C[C@@H]1CCCCO[C@H](CN(C)Cc2ccc3c(c2)OCO3)[C@@H](C)CN([C@@H](C)CO)C(=O)c2cc(NC(=O)Nc3ccc(C(F)(F)F)cc3)ccc2O1	-	.	.	-	-
COc1cc(NS(=O)(=O)c2ccc(Nc3nc(-c4cccc([N+](=O)[O-])c4)cs3)cc2)nc(OC)n1	19	-	-	-	-
CC1CCCCC12NC(=O)N(Cc1cc(=O)n3ccsc3n1)C2=O (centres undefined)	-	-	-	-	42
O=C(O)CCN1CC2([N+](=O)[O-])C=CC(=O)C([N+](=O)[O-])(C1)C2CC(=O)c1ccccc1 (centres undefined)	.	-	-	-	43
COC(=O)c1cc(S(=O)(=O)Nc2cccc(OC)c2)cn1C	.	.	-	-	-
OC[C@@H]1[C@H](c2ccccc2)C2(CN(Cc3nccs3)C2)N1Cc1cccnc1	20	.	.	.	-
C=C[C@@H](OC)[C@H](OC(=O)Nc1ccc(SC)cc1)c1ccc(OCCO)cc1	-	.	.	-	-
C[C@@H]1CN([C@H](C)CO)S(=O)(=O)c2ccc(C#CC3(O)CCCC3)cc2O[C@H]1CN(C)C(=O)c1cccnc1	26.8	.	.	-	-
FC(F)(F)c1cc(C(F)(F)F)c2ccc(N3CCN(c4ccc(Cl)cc4)CC3)nc2n1	.	-	-	-	.
CC(=O)NC1=NC(=O)/C(=C/c2cc(C)n(-c3ccc(NC(C)=O)cc3)c2C)S1	-	-	.	-	-
COc1ccc(CN2CCN(CCCc3ccccc3)C(CCO)C2)c(OC)c1 (centres undefined)	18.5	-	-	-	-
COc1ccc(-c2cnc3c(c2)C(=O)N([C@@H](C)CO)C[C@H](C)[C@@H](CN(C)C(=O)CN(C)C)O3)cc1	-	.	.	-	-
Nc1ncnc2nc[nH]c12	43.7!	.	-	-	-
COc1ccc(O)c(C2=Nc3ccccc3N=C(c3ccco3)C2)c1	.	-	-	53	.
CCCCCCOC(=O)Sc1nc2ccccc2o1	.	-	128	-	.
COc1ccc(OCC(=O)N/N=C/c2cccc3cccnc23)cc1	-	-	-	77	-
COc1ccc(N(CC(=O)NCc2ccccc2)S(=O)(=O)c2c(C)noc2C)cc1	.	-	-	-	.
CN1C(=O)c2cc(NC(=O)Cc3cccs3)ccc2OC[C@@H]2O[C@@H](CC(=O)NCCc3ccncc3)CC[C@@H]21	-	.	.	-	69
O=C(Cc1csc(Nc2nc(=S)[nH]c3ccccc23)n1)NCc1ccccc1Cl	.	-	-	-	.
N/C(=N\S(=O)(=O)c1cc(C(F)(F)F)cc(C(F)(F)F)c1)c1ccncc1	-	-	-	-	-
CCCOc1cccc(-c2cc(C(=O)N/N=C/c3ccccn3)c3ccccc3n2)c1	-	.	-	-	-
C[C@@H]1CN([C@H](C)CO)C(=O)c2cc(NS(=O)(=O)c3ccc(F)cc3)ccc2O[C@@H](C)CCCCO[C@@H]1CN(C)S(=O)(=O)c1ccc(Cl)cc1	26	.	.	-	-
Cc1cc(C)cc(-n2cccc2/C=C2/C(=N)N3C(=NC2=O)SN=C3S(C)(=O)=O)c1	-	-	-	-	37
SMILES	SIRT5 inh	NSD2 HMT inh	PfHsp90 set2	ARNT TACC3 PPI	CASP6 VEID inh
CC(=O)Nc1cccc(NC(=O)CSc2nn3c(=O)c(C)nnc3s2)c1	-	.	-	67	-
CC(C)NC(=O)N(C)C[C@@H]1OCCCC[C@@H](C)Oc2ccc(NC(=O)Cc3ccccc3)cc2C(=O)N([C@H](C)CO)C[C@@H]1C	-	.	.	-	-
CS(=O)(=O)C1=NSC2=NC(=O)/C(=C\c3cccn3-c3ccccc3Cl)C(=N)N21	-	-	-	-	41
CCCNC(=O)Nc1ccc2c(c1)C(=O)N(C)C[C@H](OC)[C@H](C)CN(C(=O)C1CCC1)[C@@H](C)CO2	-	.	.	.	.
Cc1ccccc1NC(=O)CSc1n[nH]c(-c2ccccn2)n1	-	-	-	64	-
Cc1cc2ncn(-c3ncccc3[N+](=O)[O-])c2cc1C	-	-	-	-	-
CN(C)C(=O)[C@@H]1[C@@H](CO)[C@@H]2Cn3c(ccc(-c4ccccc4)c3=O)[C@H]1N2CCc1ccccc1	29	.	.	-	-
COc1cccc(/C=N/NC(=O)CSc2cccc3cccnc23)c1	-	-	-	96	-
CN1C(=O)c2cc(NC(=O)c3ccc(F)cc3)ccc2OC[C@H]2O[C@H](CC(=O)NCC3CCCCC3)CC[C@@H]21	-	.	.	-	-
C=CCSc1nnc(NC(=O)c2cn(CC)c3nc(C)ccc3c2=O)s1	19.9	-	-	-	-
C[C@@H]1CN([C@@H](C)CO)C(=O)Cc2cc(NC(=O)CCCN(C)C)ccc2O[C@@H]1CN(C)CC1CCCCC1	-	.	.	-	-
C[C@H](CO)N1C[C@H](C)[C@@H](CN(C)Cc2ccc(Cl)c(Cl)c2)Oc2ccc(NC(=O)c3ccncc3)cc2CC1=O	17	.	.	.	-
Cc1nnc2sc(SCC(=O)Nc3ccc(Cl)cc3)nn2c1=O	-	-	-	43	-
Cc1ccc(NS(=O)(=O)c2cccc(C(=O)NCCCn3ccnc3)c2)cc1	-	-	-	.	-
CN1C(=O)c2cc(NC(=O)c3cccc(F)c3)ccc2OC[C@@H]2O[C@@H](CC(=O)N3CCc4ccccc4C3)CC[C@H]21	-	.	.	-	56
O=C(O)c1ccc(CNCc2c(Cl)cccc2Cl)cc1	.	-	-	-	.
O=C(CSc1ccc(-c2cccc([N+](=O)[O-])c2)nn1)NCc1ccccc1	-	-	-	-	-
O=C(NCC1CC1)c1cc2c(c(-c3cccc(-c4ccccc4F)c3)n1)[C@@H](CCO)N(C(=O)CC1CC1)C2	15.3	.	.	.	-
COc1ccc(S(=O)(=O)Nc2ccc3c(c2)C(=O)N([C@@H](C)CO)C[C@@H](C)[C@H](CN(C)Cc2ccncc2)OCCCC[C@H](C)O3)cc1	17	.	.	-	-
Nc1cccc(-c2csc(-n3ncc(C(=O)O)c3C(F)(F)F)n2)c1	29	-	-	-	-
